# Screens (PubChem BioAssay)
# Pf Dd2 growth: inhibitors of Plasmodium falciparum Dd2 growth | P. falciparum Dd2 growth, SYBR Green, 72 h | Potency, µM (series often up to 28.9 µM), inactives show at the top dose activity, negative = inhibition, usual class: inhibitors | 4.3% of 120,000 active | AID 1347417; active = well fitted inhibition curve with a large enough effect;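 also: plate controls were DMSO vehicle for no effect and reference drug for full effect; nearly all actives have a fitted effect of over 65% in size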
#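 Infected erythrocytes (Dd2, 0.3% parasitemia, 2.5% hematocrit final) are added to compound in RPMI-1640/Albumax II medium, grown 72 h at 37C in low oxygen, then lysed with saponin/Triton-X containing SYBR Green and read by fluorescence.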
# Active calls of the source: *; i = inactive; [ ] = remark or other dose. Many of the other results were omitted from the sample, so hits are more common in it than they were. Potency is read from the fitted curve at half-maximal effect.
SMILES,Pf Dd2 growth
c1ccc(Oc2cc3c(cn2)NCCN(Cc2ccsc2)C3)cc1,-4.5%[44.1 µM]
CCCOc1cc(C)c2c(c1C)C[C@H]([C@H](C)C(=O)NCCOC)CC2,-8.6%[44.1 µM]
COc1ccc(-n2nc(C(=O)NCc3ccc(F)cc3)c3c4ccccc4n(C)c3c2=O)cc1,1.9%
O=C(c1ccco1)N1CCC2(CC1)CC(N(C(=O)c1ccccc1)C1CC1)CCO2 (stereo unspecified),i
COc1ccc(C(=O)c2cnc3ccc(C)cc3c2S(=O)(=O)c2ccccc2)cc1,11.2µM*
CCS(=O)(=O)N1CCCC(Cc2ncc(C)n2C(C)C)C1 (stereo unspecified),i
Cc1cccc(OCC(=O)NCc2nnc3c(-c4nc(C(C)C)no4)cccn23)c1,i
Cc1cccn2c(Nc3ccccc3)c(-c3ccc(N4CCOCC4)cc3)nc12,i
Cc1ccc(CSc2nc3ccncc3n2Cc2nc(-c3ccccc3C)oc2C)cc1,11.5%
O=C(Nc1ccc(F)cc1)C1CCN(c2cc(C(F)(F)F)ncn2)CC1,i
CCN1Cc2nc(OC)c(CNC(=O)[C@H](O)C3CCCCC3)cc2C1=O,-19.8%
N[C@@H]1CC[C@H](C(=O)N2CCN(Cc3cccc(C(F)(F)F)c3)CC2)C1,-4.0%
O=C(C1CC1)N1CCCC(c2nn(-c3ccccc3)c(=O)[nH]2)C1 (stereo unspecified),-17.8%[44.1 µM]
O=C(Nc1ccc(F)cc1F)N1CCC(OC2CCN(Cc3ccccc3)CC2)CC1,i
COc1ccc(N2CC(NC(=O)c3ccc(S(=O)(=O)N4CCCCC4)cc3)CC2=O)cc1OC (stereo unspecified),i
Cc1cccc(CC(=O)N2CCC3(CC2)CC(N(C(=O)NC(C)C)C2CC2)CCO3)c1 (stereo unspecified),i
COc1ccc(C(CC(=O)N2CCCC2)c2c[nH]c3ccccc23)cc1 (stereo unspecified),-7.2%
CCn1ccc(C(=O)N2CCC(Cc3ncc(C)n3CCOC)CC2)n1,-0.7%
CCNC(=O)N[C@@H]1C=C[C@@H](c2c(C)nn(-c3ccc(C(F)(F)F)cc3)c2C)C1,4.47µM*
COc1ccc(Cn2ccn(Cc3cccc(C)c3)c(=O)c2=O)cc1,33.9%
O=C(c1ccc2c(c1)N(Cc1cccc(F)c1)C(=O)c1ccccc1S2)N1CCOCC1,-17.4%
Cc1noc(-c2ccc3c(c2)OCO3)c1C(=O)NCc1cc(F)cc(F)c1,i
CCN(CC)Cc1nc(C2(O)CCN(C3CCN(C(C)=O)CC3)CC2)cs1,i
Cc1cc(C)c(-c2n[nH]c3c2C(c2ccccc2F)N(Cc2ccco2)C3=O)c(O)c1 (stereo unspecified),3.98µM*
O=C(c1ccccc1F)N1CCC2(CC1)C(=NC1CCCC1)NC(=O)N2c1cc(F)cc(F)c1,-5.1%
SMILES,Pf Dd2 growth
CCc1sc(Nc2cccc(C)c2)nc1-c1cc2cccc(OC)c2oc1=O,-1.1%
CN(C)CCNC(=O)c1nc(-c2ccc(N3CCN(C)CC3)cc2)cc2c1ccn2C,11.2µM*
CCN1CCCN(C(=O)CCC2CCCC2)CC12CCOCC2,i
Cc1ccccc1NC(=O)N1CCC(CCNC(=O)c2cc(F)ccc2F)CC1,-4.8%
COc1ccc(NC(=O)Cn2nnc3sc4c(c3c2=O)CCC(C)C4)c(OC)c1 (stereo unspecified),19.1%
COc1ccc(CNC(=O)CN2C(=O)C(c3ccccc3)=NC23CCCC3)cc1OC,i
NC(=O)COc1ccc(C(=O)N[C@@H]2CN(Cc3ccccn3)CCC[C@H]2O)cc1,-26.5%[44.1 µM]
Cc1cccc(N2CCN(C(=O)C3CCN(C(=O)C4CC4)CC3)CC2)n1,5.1%
c1ccc(CCc2nnc3n2CCNCC3)cc1,-22.8%
COCCCNC(=O)Cn1cnc2sc(C)c(S(=O)(=O)N3CCN(c4ccccc4OC)CC3)c2c1=O,-12.6%
CC(C)(C)c1ccnc(N[C@H]2CO[C@H]3[C@@H]2OC[C@@H]3NC(=O)c2ccco2)n1,i
O=C(N[C@H]1C[C@H]2C(=O)NC[C@@H](CCC(=O)N3CCCCC3)N2C1)c1cccs1,15.7%[44.1 µM]
Cc1cccc(N2CCN(C(=O)c3ccc4c(c3)c(C)c(C)n4C)CC2C)c1 (stereo unspecified),i
O=C1CC(c2ccccc2)N(C(=O)CNC(=O)c2ccoc2)CCCCCCN1 (stereo unspecified),-24.9%
COCCNC(=O)CCSc1nc(-c2ccc(OC)cc2)cc(C(F)(F)F)n1,i
COC(=O)c1cn([C@H]2CO[C@H]3[C@@H]2OC[C@@H]3NC(=O)NCc2ccccc2)nn1,-6.3%[44.1 µM]
CCc1noc(-c2cn(C3CCCN(C(=O)c4cc(C)cc(C)c4)C3)nn2)n1 (stereo unspecified),i
COc1ccc2c(CNCCc3cccs3)c(C(=O)O)n(Cc3ccccc3)c2c1,-3.6%
O=C(Nc1ccc2nc(SCCOc3ccccc3)sc2c1)c1ccccc1F,2.1%
O=C1c2c(nc(COc3ccc4c(c3)OCO4)n2Cc2ccccc2)NCCN1CCOc1ccccc1,i
CCOCC(=O)N1CCCn2ccnc2C1CC (stereo unspecified),13.7%
N#Cc1ccc(N2CCN(C(=O)CCc3ccncc3)CC2=O)cc1,1.0%
O=C(c1cc(-c2cccc(C(F)(F)F)c2)c2nncn2n1)N1CCCC1,-21.3%
CC(C)S(=O)(=O)c1oc(-c2ccc(F)cc2)nc1S(=O)(=O)c1ccccc1,6.31µM*
Cc1nc(CCCNC(=O)[C@H]2CCC[C@@H](O)C2)sc1C,3.5%
SMILES,Pf Dd2 growth
Cc1ccccc1NC1CCn2c(nc(C)c2C(=O)Nc2ccccc2)C1 (stereo unspecified),i
COC(=O)c1cn([C@H]2CO[C@H]3[C@@H]2OC[C@H]3OC(=O)Nc2ccccc2)nn1,6.7%[44.1 µM]
CC(C)CN1C(=O)c2cccn2CC1CNC(=O)CC1CCCC1 (stereo unspecified),-11.7%
CC(C)c1cc(C(=O)NCCc2nc(-c3cccnc3)no2)nc2ncnn12,3.9%
COc1ncccc1-c1cnc2[nH]cc(CC(=O)Nc3ccccc3C)c2c1,10µM*
CCOC(=O)c1c(NC(=O)c2ccc(S(=O)(=O)N(CCOC)CCOC)cc2)sc2c1CC(C)(C)NC2(C)C,10µM*
CC1CCN(S(=O)(=O)c2ccc3c(c2)oc(=O)n3CC(=O)NC(C)c2ccccc2)CC1 (stereo unspecified),11.2µM*
CN(C)Cc1cn2c(=O)n(C)cc(-c3ccccc3Oc3ccccc3)c2n1,i
CS(=O)(=O)NC1CCN(c2cc(C3CC(N)C3)nc(N)n2)CC1 (stereo unspecified),0.1%
CCOC(=O)c1c(NC(=O)c2ccc(S(=O)(=O)N(C)C3CCCCC3)cc2)sc2c1CCN(C(C)C)C2,11.2µM*
O=C(c1ccc2c(c1)CCN2S(=O)(=O)c1ccccc1)N1CCN(c2ccccc2F)CC1,45.4%
CCC(C)Cn1c(COc2ccc(OC)cc2)nc2ccccc21 (stereo unspecified),i
O=C(COc1ccccc1)N[C@H]1CO[C@H]2[C@@H]1OC[C@H]2OC(=O)Nc1ccccc1,i
CCOc1ccccc1NC(=O)Nc1cc2c(cc1N1CCCCC1)n(CC)c(=O)n2CC,11.2µM*
CCOc1ccc(NCc2cccn2-c2nnc(N3CCC(C(=O)NCCc4ccc(OCC)c(OCC)c4)CC3)s2)cc1,6.31µM*
CCN1CCN(C(=O)c2ccc3c(c2)N(Cc2ccccc2F)C(=O)c2ccccc2S3=O)CC1 (stereo unspecified),0.282µM*
Cn1ccnc1CN1C(=O)NC2(CCNCC2)C1=O,2.2%
COc1ccc(C2(C(=O)N3CCC([C@H]4[C@@H](OC)C(=O)N4C(C)C)CC3)CC2)cc1,-9.2%
